Source: PubChem BioAssay (NCI)
This is part of a sample that, as a whole, favours compounds with a hit. Of some 83,000 tested, about 20% had one in any assay.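 Growth was measured after 48 h exposure to one concentration of compound in 96-well plates. Values under 10 count as active.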 A number with no mark means an inactive call. Activity calls are given as the source filed them.

Legend:
Test in all cases: NCI-60 one-dose screen, 48 h (100 = growth as untreated, 0 = no growth, -100 = all killed)
Conditions in all cases: 10 µM unless noted
[1] = test system: NCI-H23 lung
[2] = test system: NCI-H226 lung
[3] = test system: NCI-H322M lung
[4] = test system: HOP-62 NSCLC
[5] = test system: NCI-H460 lung
[6] = test system: HOP-92 NSCLC
[7] = test system: NCI-H522 lung
[8] = test system: A549/ATCC NSCLC
[9] = test system: COLO 205 colon
[10] = test system: 786-0 renal

SMILES | growth [1] | growth [2] | growth [3] | growth [4] | growth [5] | growth [6] | growth [7] | growth [8] | growth [9] | growth [10]
Oc1ccc(-c2cnc(-c3ccccc3)[nH]2)c(O)c1 | 108% | 86.2% | 94.9% | -12.1% (active) | 110% | 58.7% | 99.8% | 24.8% | 117% | –
CS(=O)(=O)Nc1cc(-c2cc3ncc(C#N)c(Nc4ccc(Oc5ccccc5)c(Cl)c4)c3s2)cnc1Cl | 56.6% | 64.3% | 26.9% | 54.8% | 21.7% | 45.6% | 32.4% | 55.2% | 66.9% | –
CCC1CCc2nc3sc(C(=O)Nc4cccc(F)c4)c(N)c3cc2C1 (stereo not given) | 91.7% | 85.2% | 87.8% | 74.1% | 74.5% | 61.4% | 70.1% | – | 67.8% | 83.1%
CN(C)c1ccc(Nc2c3ccccc3nc3ccccc23)cc1 | 16% | -38.3% (active) | 15.5% | 32.6% | -26.6% (active) | -7.43% (active) | 20.4% | – | -51.7% (active) | 9.08% (active)
C=C(CN1CC=CCC1)[C@@H]1CC[C@]2(C(=O)OC)CC[C@]3(C)[C@H](CC[C@@H]4[C@@]5(C)CC[C@H](OC(C)=O)C(C)(C)[C@@H]5CC[C@]43C)[C@@H]12 | 95.5% | 95.1% | 104% | 106% | 97.8% | 71.2% | 84% | 100% | 77.6% | 109%
OC(c1cc2cc(Cl)ccc2c2cc(C(F)(F)F)ccc12)C1CCCCN1 (stereo not given) | -78.8% (active) | -73% (active) | -42.7% (active) | -92.3% (active) | -67.8% (active) | -76.1% (active) | -89.6% (active) | – | -87.2% (active) | -67.5% (active)
CC(C)c1[nH]ncc1-c1nc2ccc3[nH]ncc3c2c2c1CCCC2 | 32.7% | 35.5% | 39.7% | 30.5% | 16.1% | 58.5% | 41% | 13.9% | 7.79% (active) | 23.2%
O=C(Nc1ccc(Oc2ccc(NC(=O)Nc3ccccc3Cl)cc2)cc1)Nc1ccccc1Cl | 41.8% | 61.9% | 75.7% | 81% | 30.2% | 38% | -10.4% (active) | – | 49% | 78.7%
COc1ccccc1/C=N\NC(=S)Nc1ccc(F)cc1 | 72.5% | 90.9% | 96% | 79.8% | 80.5% | 71% | 38.1% | – | 91.9% | 93.6%
CC(CN1CCN(C)CC1)CN1c2ccccc2Sc2ccc(C(F)(F)F)cc21 (stereo not given) | 74.3% | 81.8% | 80% | 85.6% | 0.601% (active) | 39.7% | 43.8% | – | -68% (active) | 52.2%
C/C(=N\NC(=S)Nc1ccccc1)c1ccccn1 | 59.8% | 21.3% | 20.9% | 41.4% | 17.3% | 37.1% | 12.6% | 45.7% | 25.6% | 32.6%
O=C(/C=C/c1cccc([N+](=O)[O-])c1)c1ccc(Nc2nc(N3CCCCC3)nc(N3CCCCC3)n2)cc1 | 98.7% | 74.2% | 103% | 105% | 96% | 102% | 87.2% | 85.7% | 108% | 93.9%
COc1cc(-c2csc(NC(=O)Nc3cccc(C(F)(F)F)c3)n2)cc(OC)c1OC | 27.8% | 55.6% | 68.3% | 63.6% | 53.8% | 47.8% | 40.7% | – | 75.4% | 64.2%
Cc1cc(N=Nc2ccc(-c3ccc(N=Nc4ccc(O)c(C(=O)O)c4)cc3)cc2)c(N)c(N=Nc2ccc(C(=O)O)cc2)c1N | 93.4% | 92.4% | 99.9% | 99.7% | 117% | 71.8% | 85.2% | – | 108% | 84.4%
